Test results reported in the supplement of paper PMC10849652.
About 8,800 targets were measured; listed, in parts, are those with a hit and a random draw of the rest. About 0.5% of all pairs of compound and target were hits.

Key:
Assay in all cases: log2 fold change, soluble protein after heating vs DMSO (PISA); higher = thermal stabilisation; K562 lysate, 10 uM; active = over 0.2 and 3.5 SD of the protein, either way, in both replicates (recomputed)
[1] = compound: NCC(=O)Nc1ccc(-n2nc(C(F)(F)F)cc2-c2ccc3c(ccc4ccccc43)c2)cc1
How it was run: (§1)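 Dounce homogenisation of K562 pellets in PBS pH 7.4 with 1 mM MgCl2 produced a crude extract, used at 1 mg/mL protein. Exposure to 10 μM compound lasted 30 min, and aliquots were then heated for 3 min across 48°C-58°C, pooled and brought to 0.5% NP-40 at 4°C. The supernatant after 21,000xg for 90 min was quantified by TMTpro 16plex LC-MS/MS with channel sums equalised. Duplicate values are given as log-two fold change in thermal stability relative to solvent controls.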

vorinostat = compound: O=C(CCCCCCC(=O)Nc1ccccc1)NO [vorinostat]
How it was run: as §1

silmitasertib = compound: O=C(O)c1ccc2c(c1)nc(Nc1cccc(Cl)c1)c1ccncc12 [silmitasertib]
How it was run: as §1

entospletinib = compound: c1cn2cc(-c3ccc4cn[nH]c4c3)nc(Nc3ccc(N4CCOCC4)cc3)c2n1 [entospletinib]
How it was run: as §1

[2] = compound: O=C1NC(=O)C(c2cnc3ccccn23)=C1c1cn2c3c(cc(F)cc13)CN(C(=O)N1CCCCC1)CC2
How it was run: as §1

Measured: log2 fold change

PCBP2 (UniProt F8W0G4)
inactive: [1] 0.083 | vorinostat -0.058 | silmitasertib 0.025 | entospletinib -0.088

PRIMPOL (UniProt Q96LW4)
Chain of UniProt Q96LW4 (Q96LW4 whole entry, looked up): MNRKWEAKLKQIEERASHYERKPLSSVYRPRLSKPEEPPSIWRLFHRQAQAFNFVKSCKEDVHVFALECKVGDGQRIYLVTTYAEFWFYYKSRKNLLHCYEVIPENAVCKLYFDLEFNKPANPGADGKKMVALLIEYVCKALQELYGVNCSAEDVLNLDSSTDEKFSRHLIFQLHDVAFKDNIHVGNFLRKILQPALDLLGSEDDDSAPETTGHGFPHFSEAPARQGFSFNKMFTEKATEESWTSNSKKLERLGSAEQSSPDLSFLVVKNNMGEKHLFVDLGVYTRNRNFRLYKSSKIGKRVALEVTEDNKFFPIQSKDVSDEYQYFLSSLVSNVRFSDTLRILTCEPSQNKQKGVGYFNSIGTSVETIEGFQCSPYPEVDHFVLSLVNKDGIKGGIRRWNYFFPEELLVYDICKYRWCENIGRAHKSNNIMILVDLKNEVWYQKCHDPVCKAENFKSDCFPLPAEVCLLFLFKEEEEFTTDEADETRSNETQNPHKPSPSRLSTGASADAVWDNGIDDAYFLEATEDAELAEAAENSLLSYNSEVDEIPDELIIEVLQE
active: vorinostat -0.337
inactive: [1] -0.03 | silmitasertib 0.034 | [2] -0.028 | entospletinib 0.029

PFN3 (UniProt P60673)
Chain of UniProt P60673 (P60673 whole entry, looked up): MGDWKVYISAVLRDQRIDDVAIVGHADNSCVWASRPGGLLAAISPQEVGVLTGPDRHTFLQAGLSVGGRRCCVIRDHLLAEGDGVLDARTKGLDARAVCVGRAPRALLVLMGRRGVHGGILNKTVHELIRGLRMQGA
inactive: [1] 0.158 | [2] -0.142 | entospletinib -0.134

PTK2 isoform 2 (UniProt Q05397)
Chain of UniProt Q05397 (Q05397 whole entry, looked up): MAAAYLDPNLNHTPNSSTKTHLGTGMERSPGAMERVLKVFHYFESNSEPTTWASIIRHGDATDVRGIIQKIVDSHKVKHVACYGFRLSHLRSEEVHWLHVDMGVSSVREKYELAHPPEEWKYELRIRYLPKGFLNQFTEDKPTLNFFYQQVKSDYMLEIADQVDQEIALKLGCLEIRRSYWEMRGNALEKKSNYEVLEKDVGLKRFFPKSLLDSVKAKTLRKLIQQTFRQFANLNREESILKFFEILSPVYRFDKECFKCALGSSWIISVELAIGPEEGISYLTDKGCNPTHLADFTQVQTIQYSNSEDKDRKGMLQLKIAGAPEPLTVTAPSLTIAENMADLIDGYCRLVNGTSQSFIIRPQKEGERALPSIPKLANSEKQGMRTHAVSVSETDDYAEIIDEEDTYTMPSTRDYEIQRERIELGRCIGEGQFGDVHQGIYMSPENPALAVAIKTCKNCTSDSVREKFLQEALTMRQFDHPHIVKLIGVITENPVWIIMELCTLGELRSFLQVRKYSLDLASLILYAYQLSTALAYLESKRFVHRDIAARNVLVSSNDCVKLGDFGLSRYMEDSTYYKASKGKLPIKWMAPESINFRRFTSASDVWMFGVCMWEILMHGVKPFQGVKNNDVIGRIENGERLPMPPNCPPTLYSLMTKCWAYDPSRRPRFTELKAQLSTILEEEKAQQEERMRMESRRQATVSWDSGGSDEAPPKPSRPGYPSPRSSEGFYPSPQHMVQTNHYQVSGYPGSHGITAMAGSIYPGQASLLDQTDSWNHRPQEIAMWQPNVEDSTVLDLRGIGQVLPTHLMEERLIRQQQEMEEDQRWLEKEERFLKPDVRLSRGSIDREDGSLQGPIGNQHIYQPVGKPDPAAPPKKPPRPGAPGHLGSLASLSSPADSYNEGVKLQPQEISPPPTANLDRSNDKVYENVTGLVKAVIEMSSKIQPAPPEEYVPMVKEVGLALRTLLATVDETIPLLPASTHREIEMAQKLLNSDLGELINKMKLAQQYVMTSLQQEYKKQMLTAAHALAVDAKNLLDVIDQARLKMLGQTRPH
inactive: vorinostat -0.056 | silmitasertib 0.046 | entospletinib 0.007

PFKP (UniProt Q01813)
Chain of UniProt Q01813 (Q01813 whole entry, looked up): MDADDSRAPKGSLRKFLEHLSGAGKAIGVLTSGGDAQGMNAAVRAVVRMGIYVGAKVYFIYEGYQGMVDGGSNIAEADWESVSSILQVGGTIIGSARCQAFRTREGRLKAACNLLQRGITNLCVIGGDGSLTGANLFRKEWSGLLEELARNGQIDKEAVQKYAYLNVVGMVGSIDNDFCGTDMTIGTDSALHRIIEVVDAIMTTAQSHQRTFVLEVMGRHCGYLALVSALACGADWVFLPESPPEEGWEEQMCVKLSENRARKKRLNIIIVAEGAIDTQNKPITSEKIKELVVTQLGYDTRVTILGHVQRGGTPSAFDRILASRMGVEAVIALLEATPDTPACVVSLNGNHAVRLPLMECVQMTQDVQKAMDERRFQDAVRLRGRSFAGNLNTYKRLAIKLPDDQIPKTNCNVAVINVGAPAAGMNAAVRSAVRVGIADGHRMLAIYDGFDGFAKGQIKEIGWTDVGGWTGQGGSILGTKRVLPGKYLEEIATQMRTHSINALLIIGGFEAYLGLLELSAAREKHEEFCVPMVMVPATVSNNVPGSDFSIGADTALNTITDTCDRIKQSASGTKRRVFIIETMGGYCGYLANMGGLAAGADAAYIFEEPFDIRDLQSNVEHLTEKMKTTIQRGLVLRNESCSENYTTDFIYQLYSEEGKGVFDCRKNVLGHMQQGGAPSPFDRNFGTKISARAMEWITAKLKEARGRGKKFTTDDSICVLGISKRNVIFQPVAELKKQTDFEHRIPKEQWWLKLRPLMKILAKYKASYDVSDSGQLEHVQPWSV
inactive: [1] 0.004 | vorinostat 0.009 | silmitasertib 0.008 | [2] 0.03 | entospletinib 0.049

PECR (UniProt Q9BY49)
Chain of UniProt Q9BY49 (Q9BY49 whole entry, looked up): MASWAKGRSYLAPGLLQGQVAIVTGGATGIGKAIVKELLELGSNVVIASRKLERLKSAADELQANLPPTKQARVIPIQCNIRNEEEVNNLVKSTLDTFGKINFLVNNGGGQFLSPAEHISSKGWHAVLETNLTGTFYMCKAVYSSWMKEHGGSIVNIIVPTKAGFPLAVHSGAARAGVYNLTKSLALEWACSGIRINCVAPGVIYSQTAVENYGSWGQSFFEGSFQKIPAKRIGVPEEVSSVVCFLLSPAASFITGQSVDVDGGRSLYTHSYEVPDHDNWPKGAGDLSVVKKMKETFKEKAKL
inactive: entospletinib 0.115

PDIA4, A0A499FI48
inactive: [2] 0.045

PHOSPHO2 (UniProt C9JD35)
inactive: [2] 0.004 | entospletinib 0.155

PWP1 (UniProt Q13610)
inactive: [1] -0.082 | vorinostat 0.139 | silmitasertib -0.033 | [2] 0.022 | entospletinib -0.003

PREP (UniProt P48147)
Chain of UniProt P48147 (P48147 whole entry, looked up): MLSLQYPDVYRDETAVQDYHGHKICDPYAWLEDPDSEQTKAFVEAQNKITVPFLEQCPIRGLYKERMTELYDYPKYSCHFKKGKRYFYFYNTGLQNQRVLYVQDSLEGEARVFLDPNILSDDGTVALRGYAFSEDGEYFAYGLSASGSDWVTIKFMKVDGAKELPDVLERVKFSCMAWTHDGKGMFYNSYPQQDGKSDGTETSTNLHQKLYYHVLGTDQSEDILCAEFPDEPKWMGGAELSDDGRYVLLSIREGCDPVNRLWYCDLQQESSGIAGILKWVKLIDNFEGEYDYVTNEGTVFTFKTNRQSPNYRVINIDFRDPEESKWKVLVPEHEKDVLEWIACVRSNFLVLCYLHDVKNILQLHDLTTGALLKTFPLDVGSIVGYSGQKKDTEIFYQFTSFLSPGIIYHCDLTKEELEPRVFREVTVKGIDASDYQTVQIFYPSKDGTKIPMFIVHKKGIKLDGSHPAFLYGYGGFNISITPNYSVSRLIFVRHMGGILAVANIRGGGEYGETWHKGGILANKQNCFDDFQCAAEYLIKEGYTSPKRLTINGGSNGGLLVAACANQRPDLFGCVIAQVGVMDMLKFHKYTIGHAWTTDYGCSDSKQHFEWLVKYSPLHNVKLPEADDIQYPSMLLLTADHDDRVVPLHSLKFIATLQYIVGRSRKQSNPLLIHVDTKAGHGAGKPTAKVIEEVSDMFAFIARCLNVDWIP
inactive: [1] 0.006 | vorinostat -0.153 | silmitasertib 0.008 | [2] -0.01 | entospletinib 0.014

PRR4 (UniProt Q16378)
Chain of UniProt Q16378 (Q16378 whole entry, looked up): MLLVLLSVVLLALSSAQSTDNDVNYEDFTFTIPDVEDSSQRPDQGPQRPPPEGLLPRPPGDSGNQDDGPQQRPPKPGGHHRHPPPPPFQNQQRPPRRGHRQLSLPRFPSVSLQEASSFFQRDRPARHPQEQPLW
inactive: [1] 0.009 | vorinostat 0.229 | silmitasertib -0.176 | entospletinib 0.302

PI4K2A (UniProt Q9BTU6)
Chain of UniProt Q9BTU6 (Q9BTU6 whole entry, looked up): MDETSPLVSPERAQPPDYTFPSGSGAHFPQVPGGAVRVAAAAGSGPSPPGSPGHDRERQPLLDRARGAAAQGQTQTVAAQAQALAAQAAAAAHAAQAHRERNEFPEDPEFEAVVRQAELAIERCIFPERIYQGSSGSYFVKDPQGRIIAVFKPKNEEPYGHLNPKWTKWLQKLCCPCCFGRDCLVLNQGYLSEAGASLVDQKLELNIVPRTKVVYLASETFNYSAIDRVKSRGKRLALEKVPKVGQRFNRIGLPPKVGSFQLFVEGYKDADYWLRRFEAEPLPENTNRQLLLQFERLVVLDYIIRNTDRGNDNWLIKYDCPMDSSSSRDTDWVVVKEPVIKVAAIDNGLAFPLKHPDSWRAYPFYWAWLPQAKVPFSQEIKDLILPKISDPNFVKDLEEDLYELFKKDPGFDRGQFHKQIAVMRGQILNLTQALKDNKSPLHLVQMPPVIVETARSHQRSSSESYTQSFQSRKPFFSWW
inactive: [1] -0.006 | vorinostat -0.005 | silmitasertib 0.074 | [2] -0.009 | entospletinib 0.001

PPME1 (UniProt Q9Y570)
Chain of UniProt Q9Y570 (Q9Y570 whole entry, looked up): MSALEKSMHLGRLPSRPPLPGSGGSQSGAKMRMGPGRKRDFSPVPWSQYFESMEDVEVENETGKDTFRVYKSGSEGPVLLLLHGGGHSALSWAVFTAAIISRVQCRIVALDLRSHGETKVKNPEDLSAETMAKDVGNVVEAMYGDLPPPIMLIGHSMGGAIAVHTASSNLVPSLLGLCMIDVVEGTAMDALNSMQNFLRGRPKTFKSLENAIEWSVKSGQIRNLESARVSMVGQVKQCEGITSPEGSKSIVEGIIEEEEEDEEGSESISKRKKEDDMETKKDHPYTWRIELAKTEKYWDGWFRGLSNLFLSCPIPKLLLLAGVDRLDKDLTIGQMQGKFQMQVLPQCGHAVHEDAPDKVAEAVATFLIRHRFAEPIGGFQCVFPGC
inactive: silmitasertib 0.185 | entospletinib -0.063
active: vorinostat -0.673
